Measurements: PubChem BioAssay (Tox21)
A number with no mark means an inactive call. Records with an inconclusive call do not appear. Where a call stands in place of a potency, no number is given. The source made the active and inactive calls. Calls follow the shape of the dose curve; as a rule, active = well fitted curve in the direction sought with a large enough effect in the repeat runs; inconclusive = weak or mixed curves; inactive = no such curve, though single readings can be large; an effect the other way counts as inactive or inconclusive.

How the values were obtained:
[1] = qHTS RealTime-Glo MT Cell Viability Assay in HepG2 cells - 40 hour (AID 1224870); also: nearly all actives have a fitted effect of over 50% in size; also: potency is read from the fitted curve at half-maximal effect
Outline: (§1)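 Real-time viability: cells seeded at 600 per well together with NanoLuc and cell-permeant prosubstrate, compounds added after 5 h incubation. Luminescence tracked at 0, 8, 16, 24, 32 and 40 h of exposure.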

[2] = A CellTox Green Cytotoxicity Assay to monitor cytotoxicity in HEK293 cells - 40 hour (AID 1224871); also: nearly all actives have a fitted effect of over 45% in size; also: potency is read from the fitted curve at half-maximal effect
Outline: (§2)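 Real-time, in one plate: 600 HEK293 cells/well with dead-cell DNA dye, pinned compound after 5 h, 37 C incubation over 40 h; viable cells give no appreciable fluorescence.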

[3] = qHTS RealTime-Glo MT Cell Viability Assay in HepG2 cells - 8 hour (AID 1224873); also: nearly all actives have a fitted effect of over 55% in size
Outline: as §1

[4] = qHTS RealTime-Glo MT Cell Viability Assay in HEK293 cells - 40 hour (AID 1224874); details: RealTime-Glo luminescence; max response: active compounds read low; also: nearly all actives have a fitted effect of over 50% in size; also: potency is read from the fitted curve at half-maximal effect
Outline: (§3)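 Kinetic, non-lysing viability readout. Seed HEK293 (600/well) with reagent, incubate 5 h at 37 C/5% CO2, pin 23 nL compound in DMSO, incubate at 37 C, read luminescence at 0, 8, 16, 24, 32, 40 h.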

[5] = A CellTox Green Cytotoxicity Assay to monitor cytotoxicity in HEK293 cells - 24 hour (AID 1224875); also: series mostly up to about 77 µM; nearly all actives have a fitted effect of over 45% in size
Outline: as §2

[6] = A CellTox Green Cytotoxicity Assay to monitor cytotoxicity in HepG2 cells - 16 hour (AID 1224876); also: nearly all actives have a fitted effect of over 45% in size; also: potency is read from the fitted curve at half-maximal effect
Outline: (§4)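 Cytotoxicity was tracked as dead-cell DNA fluorescence in HepG2 cells treated with test compounds at 37 C; each time-point value comes from one kinetic series spanning 0, 8, 16, 24, 32 and 40 h.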

[7] = qHTS RealTime-Glo MT Cell Viability Assay in HepG2 cells - 32 hour (AID 1224877); also: nearly all actives have a fitted effect of over 55% in size; also: potency is read from the fitted curve at half-maximal effect
Outline: (§5)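 qHTS, HepG2, 600 cells/well, RealTime-Glo (NanoLuc + prosubstrate) added with cells; 5 h preincubation; DMSO compound addition; 37 C; luminescence at 0/8/16/24/32/40 h.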

[8] = A CellTox Green Cytotoxicity Assay to monitor cytotoxicity in HepG2 cells - 24 hour (AID 1224878); also: nearly all actives have a fitted effect of over 45% in size; also: potency is read from the fitted curve at half-maximal effect
Outline: as §4

[9] = A CellTox Green Cytotoxicity Assay to monitor cytotoxicity in HepG2 cells - 40 hour (AID 1224879); also: nearly all actives have a fitted effect of over 40% in size
Outline: as §4

[10] = qHTS RealTime-Glo MT Cell Viability Assay in HEK293 cells - 0 hour (AID 1224880)
Outline: as §3

[11] = A CellTox Green Cytotoxicity Assay to monitor cytotoxicity in HEK293 cells - 32 hour (AID 1224881); also: nearly all actives have a fitted effect of over 40% in size; also: potency is read from the fitted curve at half-maximal effect
Outline: as §2

[12] = A CellTox Green Cytotoxicity Assay to monitor cytotoxicity in HepG2 cells - 0 hour (AID 1224882); also: nearly all actives have a fitted effect of over 35% in size
Outline: as §4

[13] = A CellTox Green Cytotoxicity Assay to monitor cytotoxicity in HepG2 cells - 32 hour (AID 1224883); also: nearly all actives have a fitted effect of over 50% in size; also: potency is read from the fitted curve at half-maximal effect
Outline: as §4

[14] = qHTS RealTime-Glo MT Cell Viability Assay in HepG2 cells - 16 hour (AID 1224885); also: nearly all actives have a fitted effect of over 50% in size
Outline: as §5

[15] = qHTS RealTime-Glo MT Cell Viability Assay in HEK293 cells - 24 hour (AID 1224886); also: nearly all actives have a fitted effect of over 50% in size; also: potency is read from the fitted curve at half-maximal effect
Outline: (§6)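 Assay medium contained NanoLuc luciferase plus cell-permeant prosubstrate, added with HEK293 cells at 600 cells/well. After 5 h at 37 C/5% CO2 compounds were added; plates stayed at 37 C for 40 h with serial luminescence reads.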

[16] = qHTS RealTime-Glo MT Cell Viability Assay in HEK293 cells - 8 hour (AID 1224887)
Outline: as §3

[17] = qHTS RealTime-Glo MT Cell Viability Assay in HepG2 cells - 0 hour (AID 1224889); also: nearly all actives have a fitted effect of over 50% in size
Outline: as §5

[18] = A CellTox Green Cytotoxicity Assay to monitor cytotoxicity in HEK293 cells - 16 hour (AID 1224888); also: nearly all actives have a fitted effect of over 35% in size
Outline: as §2

[19] = A CellTox Green Cytotoxicity Assay to monitor cytotoxicity in HEK293 cells - 8 hour (AID 1224884); also: nearly all actives have a fitted effect of over 35% in size
Outline: as §2

[20] = qHTS RealTime-Glo MT Cell Viability Assay in HEK293 cells - 16 hour (AID 1224872)
Outline: as §6

In the case of `C1=COCCC1`, the Potency [1] is reported as “inactive”, the Potency [2] is reported as “inactive” and the outcome [3] is reported as “inactive”. For the same compound, the max response [4] was 1.01%, the Potency [5] was “inactive” and the Potency [6] was “inactive”. The Potency [7] was “inactive”, the Potency [8] was “inactive” and the Potency [9] was “inactive”. For the same compound, the Potency [10] was “inactive”, the Potency [11] was “inactive” and the Potency [12] was “inactive”. For the same compound, the Potency [13] was “inactive”, the outcome [14] was “inactive” and the Potency [15] was “inactive”. The Potency [16] was “inactive” and the Potency [17] was “inactive”.

For `N#Cc1ccc(CC(=O)c2cccc(C(F)(F)F)c2)cc1`, the Potency [1] was “inactive”, the Potency [2] was “inactive” and the outcome [3] was “inactive”. The Potency [5] was “inactive”, the Potency [6] was “inactive” and the Potency [7] was “inactive”. For the same compound, the Potency [8] was “inactive”, the Potency [9] was “inactive” and the Potency [10] was “inactive”. The Potency [11] was “inactive”, the Potency [13] was “inactive” and the outcome [14] was “inactive”. For the same compound, the Potency [18] was “inactive” and the Potency [17] was “inactive”.

In the case of `C[C@]12CCC(=O)C=C1[C@@H]1C[C@@H]1[C@H]1[C@@H]3[C@@H]4C[C@@H]4[C@@]4(CCC(=O)O4)[C@@]3(C)CC[C@@H]12`, the Potency [1] is reported as “inactive”, the Potency [2] is reported as “inactive” and the outcome [3] is reported as “inactive”. For the same compound, the Potency [5] was “inactive”, the Potency [6] was “inactive” and the Potency [7] was “inactive”. The Potency [8] was “inactive”, the Potency [9] was “inactive” and the Potency [10] was “inactive”. For the same compound, the Potency [11] was “inactive”, the Potency [12] was “inactive” and the Potency [13] was “inactive”. For the same compound, the outcome [14] was “inactive”, the Potency [16] was “inactive” and the Potency [18] was “inactive”. For the same compound, the Potency [17] was “inactive”.

With `CC(C)C[C@H](NC(=O)[C@H](Cc1ccccc1)NC(=O)c1cnccn1)B(O)O` the Potency [1] was 21.3 nM (active), the Potency [2] was 37.9 nM (active) and the outcome [3] was “inactive”. The Potency [4] was 23.9 nM (active), the Potency [5] was “inactive” and the Potency [6] was 13400 nM (active). The Potency [7] was 30.1 nM (active), the Potency [8] was 95.2 nM (active) and the Potency [10] was “inactive”. The Potency [11] was 190 nM (active), the Potency [12] was “inactive” and the Potency [13] was 23.9 nM (active). For the same compound, the Potency [19] was “inactive”, the Potency [15] was 75.6 nM (active) and the Potency [16] was “inactive”. The Potency [18] was “inactive” and the Potency [17] was “inactive”.

For `CCCCC(CC)COCCC#N` (stereo unspecified), the Potency [1] was “inactive”, the Potency [20] was “inactive” and the max response [4] was 12.6%. For the same compound, the Potency [5] was “inactive”, the Potency [6] was “inactive” and the Potency [7] was “inactive”. The Potency [8] was “inactive”, the Potency [9] was “inactive” and the Potency [10] was “inactive”. For the same compound, the Potency [12] was “inactive”, the Potency [13] was “inactive” and the Potency [19] was “inactive”. The outcome [14] was “inactive”, the Potency [16] was “inactive” and the Potency [18] was “inactive”. The Potency [17] was “inactive”.

For `C=C(C)C(=O)OCCCCCCCCCCOC(=O)C(=C)C`, the Potency [1] was “inactive”, the Potency [20] was “inactive” and the outcome [3] was “inactive”. The max response [4] was -16.4%, the Potency [5] was “inactive” and the Potency [6] was “inactive”. The Potency [7] was “inactive”, the Potency [8] was “inactive” and the Potency [9] was “inactive”. The Potency [11] was “inactive”, the Potency [12] was “inactive” and the Potency [13] was “inactive”. The Potency [19] was “inactive”, the outcome [14] was “inactive” and the Potency [15] was “inactive”. The Potency [16] was “inactive”, the Potency [18] was “inactive” and the Potency [17] was “inactive”.

With `CC(=O)Nc1cccc(N)c1` the Potency [1] was “inactive”, the outcome [3] was “inactive” and the Potency [5] was “inactive”. For the same compound, the Potency [6] was “inactive”, the Potency [7] was “inactive” and the Potency [8] was “inactive”. The Potency [10] was “inactive”, the Potency [11] was “inactive” and the Potency [13] was “inactive”. The Potency [19] was “inactive”, the outcome [14] was “inactive” and the Potency [15] was “inactive”. The Potency [16] was “inactive”, the Potency [18] was “inactive” and the Potency [17] was “inactive”.

For `O=c1c2ccccc2oc2ccccc12`, the Potency [1] was “inactive”, the max response [4] was -17.5% and the Potency [5] was “inactive”. The Potency [6] was “inactive”, the Potency [7] was “inactive” and the Potency [8] was “inactive”. For the same compound, the Potency [9] was “inactive”, the Potency [12] was “inactive” and the Potency [13] was “inactive”. The Potency [19] was “inactive”, the outcome [14] was “inactive” and the Potency [15] was “inactive”. The Potency [18] was “inactive” and the Potency [17] was “inactive”.

With `O=C(OCCN1CCOCC1)c1cccnc1Nc1cccc(C(F)(F)F)c1` the Potency [1] was “inactive”, the outcome [3] was “inactive” and the Potency [5] was “inactive”. The Potency [6] was “inactive”, the Potency [7] was “inactive” and the Potency [8] was “inactive”. The Potency [9] was “inactive”, the Potency [10] was “inactive” and the Potency [11] was “inactive”. For the same compound, the Potency [13] was “inactive”, the Potency [19] was “inactive” and the outcome [14] was “inactive”. The Potency [16] was “inactive” and the Potency [17] was “inactive”.

With `CCCN(C1CCN(C(=O)C2CCNCC2)CC1)[C@@H]1CCc2ccc(OC)cc2C1` the Potency [1] was “inactive”, the Potency [7] was “inactive” and the Potency [10] was “inactive”. The Potency [12] was “inactive”, the outcome [14] was “inactive” and the Potency [16] was “inactive”. For the same compound, the Potency [17] was “inactive”.

In the case of `CC(C)(C)N`, the Potency [2] is reported as “inactive”, the Potency [20] is reported as “inactive” and the outcome [3] is reported as “inactive”. For the same compound, the max response [4] was 1.55%, the Potency [5] was “inactive” and the Potency [6] was “inactive”. For the same compound, the Potency [7] was “inactive”, the Potency [8] was “inactive” and the Potency [9] was “inactive”. The Potency [10] was “inactive”, the Potency [11] was “inactive” and the Potency [12] was “inactive”. The Potency [13] was “inactive”, the Potency [19] was “inactive” and the Potency [15] was “inactive”. For the same compound, the Potency [16] was “inactive”, the Potency [18] was “inactive” and the Potency [17] was “inactive”.

With `O=C(O)COCC(=O)O` the Potency [1] was “inactive”, the Potency [20] was “inactive” and the max response [4] was -0.496%. For the same compound, the Potency [5] was “inactive”, the Potency [6] was “inactive” and the Potency [7] was “inactive”. For the same compound, the Potency [8] was “inactive”, the Potency [9] was “inactive” and the Potency [10] was “inactive”. For the same compound, the Potency [11] was “inactive”, the Potency [12] was “inactive” and the Potency [13] was “inactive”. For the same compound, the Potency [19] was “inactive”, the outcome [14] was “inactive” and the Potency [16] was “inactive”. The Potency [18] was “inactive” and the Potency [17] was “inactive”.

With `COc1ccc(/C(C)=C/C(=O)O)c(OC)c1` the Potency [1] was “inactive”, the Potency [20] was “inactive” and the max response [4] was 6.45%. For the same compound, the Potency [5] was “inactive”, the Potency [6] was “inactive” and the Potency [7] was “inactive”. For the same compound, the Potency [8] was “inactive”, the Potency [11] was “inactive” and the Potency [12] was “inactive”. For the same compound, the Potency [13] was “inactive”, the Potency [19] was “inactive” and the outcome [14] was “inactive”. For the same compound, the Potency [15] was “inactive”, the Potency [16] was “inactive” and the Potency [18] was “inactive”. The Potency [17] was “inactive”.

With `CC(CC(C#N)(c1ccccc1)C(C)C)N(C)C` (stereo unspecified) the Potency [2] was “inactive”, the Potency [20] was “inactive” and the outcome [3] was “inactive”. The max response [4] was 6.67%, the Potency [5] was “inactive” and the Potency [6] was “inactive”. The Potency [7] was “inactive”, the Potency [8] was “inactive” and the Potency [9] was “inactive”. For the same compound, the Potency [10] was “inactive”, the Potency [11] was “inactive” and the Potency [12] was “inactive”. The Potency [13] was “inactive”, the Potency [19] was “inactive” and the Potency [15] was “inactive”. The Potency [16] was “inactive”, the Potency [18] was “inactive” and the Potency [17] was “inactive”.

With `CCOC(C)OCC` the Potency [2] was “inactive”, the Potency [20] was “inactive” and the outcome [3] was “inactive”. The max response [4] was -0.223%, the Potency [5] was “inactive” and the Potency [6] was “inactive”. The Potency [7] was “inactive”, the Potency [8] was “inactive” and the Potency [9] was “inactive”. The Potency [10] was “inactive”, the Potency [11] was “inactive” and the Potency [12] was “inactive”. The Potency [13] was “inactive”, the outcome [14] was “inactive” and the Potency [15] was “inactive”. The Potency [16] was “inactive” and the Potency [17] was “inactive”.

For `CC(C)CC(C)(C)C`, the Potency [1] was “inactive”, the outcome [3] was “inactive” and the Potency [6] was “inactive”. For the same compound, the Potency [7] was “inactive”, the Potency [8] was “inactive” and the Potency [9] was “inactive”. The Potency [13] was “inactive”.

With `c1ccc(CCNc2nc(-c3ccccc3)cs2)cc1` the Potency [1] was “inactive”, the outcome [3] was “inactive” and the max response [4] was -22.9%. The Potency [7] was “inactive”, the Potency [9] was “inactive” and the Potency [10] was “inactive”. For the same compound, the Potency [19] was “inactive”, the outcome [14] was “inactive” and the Potency [15] was “inactive”. For the same compound, the Potency [17] was “inactive”.
